About 2,000 (36%) of roughly 5,500 compounds were called active. Inconclusive results (about 18%) are left out. Rule as the data show it: active = normalized growth mostly below about 0.91 (no sharp cut-off); inconclusive = no clear call, values can overlap the other calls; inactive = mostly above about 0.92. Some of the results follow.
Test: chemical genetic growth profiling, strain panel (AID 1159580);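 also: tested at 20 µM; growth read once vehicle control cultures reached saturation at 30 °C; 1 = growth at the plate median or of vehicle wells; lower values mean less growth of the strain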
Settings: growth OD

Measured: normalized growth

C1CCC(C(CC2CCCCN2)C2CCCCC2)CC1 (centres undefined)
active: S. cerevisiae deletion strains, locus YJR075W, strain HOC1, stronger effect = lower value 0.606 | S. cerevisiae deletion strains, locus YKL190W, strain CNB1, stronger effect = lower value 0.143 | S. cerevisiae deletion strains, locus YKR001C, strain vps1, stronger effect = lower value 0.0792 | S. cerevisiae deletion strains, locus YLR039C, strain RIC1, stronger effect = lower value 0.247 | S. cerevisiae deletion strains, locus YLR058C, strain SHM2, stronger effect = lower value 0.703 | S. cerevisiae deletion strains, locus YLR262C, strain YPT6, stronger effect = lower value 0.151 | S. cerevisiae deletion strains, locus YLR268W, strain sec22, stronger effect = lower value 0.605 | S. cerevisiae deletion strains, locus YLR320W, strain mms22, stronger effect = lower value 0.862 | S. cerevisiae deletion strains, locus YLR330W, strain CHS5, stronger effect = lower value 0.381 | S. cerevisiae deletion strains, locus YLR342W, strain FKS1 (second series), stronger effect = lower value 0.167 | S. cerevisiae deletion strains, locus YLR371W, strain rom2, stronger effect = lower value 0.266 | S. cerevisiae deletion strains, locus YLR418C, strain cdc73, stronger effect = lower value 0.423 | S. cerevisiae deletion strains, locus YML016C, strain PPZ1, stronger effect = lower value 0.363 | S. cerevisiae deletion strains, locus YML032C, strain rad52, stronger effect = lower value 0.877 | S. cerevisiae deletion strains, locus YMR058W, strain fet3, stronger effect = lower value 0.853 | S. cerevisiae deletion strains, locus YMR223W, strain ubp8, stronger effect = lower value 0.454 | S. cerevisiae deletion strains, locus YMR231W, strain pep5, stronger effect = lower value 0.0752 | S. cerevisiae deletion strains, locus YMR263W, strain SAP30, stronger effect = lower value 0.843 | S. cerevisiae deletion strains, locus YMR307W, strain GAS1, stronger effect = lower value 0.174 | S. cerevisiae deletion strains, locus YNL067W, strain RPL9B, stronger effect = lower value 0.793 | S. cerevisiae deletion strains, locus YNL233W, strain BNI4, stronger effect = lower value 0.245 | S. cerevisiae deletion strains, locus YNL307C, strain MCK1, stronger effect = lower value 0.267 | S. cerevisiae deletion strains, locus YNR052C, strain pop2, stronger effect = lower value 0.14 | S. cerevisiae deletion strains, locus YOL006C, strain TOP1, stronger effect = lower value 0.115 | S. cerevisiae deletion strains, locus YOR061W, strain CKA2, stronger effect = lower value 0.114 | S. cerevisiae deletion strains, locus YOR069W, strain VPS5, stronger effect = lower value 0.906 | S. cerevisiae deletion strains, locus YOR106W, strain vam3, stronger effect = lower value 0.458 | S. cerevisiae deletion strains, locus YOR136W, strain idh2, stronger effect = lower value 0.77 | S. cerevisiae deletion strains, locus YOR184W, strain ser1, stronger effect = lower value 0.608 | S. cerevisiae deletion strains, locus YOR270C, strain vph1, stronger effect = lower value 0.452 | S. cerevisiae deletion strains, locus YPL051W, strain arl3, stronger effect = lower value 0.886 | S. cerevisiae deletion strains, locus YPL055C, strain LGE1, stronger effect = lower value 0.4 | S. cerevisiae deletion strains, locus YPR163C, strain tif3, stronger effect = lower value 0.0807 | S. cerevisiae deletion strains, locus YPR167C, strain met16, stronger effect = lower value 0.844 | S. cerevisiae deletion strains, strain wtn01, stronger effect = lower value 0.317 | S. cerevisiae strains, strain wild type, stronger effect = lower value 0.314
inactive: S. cerevisiae deletion strains, locus YJR066W, strain TOR1, stronger effect = lower value 0.973 | S. cerevisiae deletion strains, locus YKL009W, strain mrt4, stronger effect = lower value 1 | S. cerevisiae deletion strains, locus YKL068W, stronger effect = lower value 1.01 | S. cerevisiae deletion strains, locus YKL085W, strain MDH1 (second series), stronger effect = lower value 0.996 | S. cerevisiae deletion strains, locus YKL085W, strain MDH1, stronger effect = lower value 0.996 | S. cerevisiae deletion strains, locus YKL160W, strain elf1, stronger effect = lower value 0.952 | S. cerevisiae deletion strains, locus YKR026C, strain gcn3, stronger effect = lower value 0.988 | S. cerevisiae deletion strains, locus YKR091W, strain srl3, stronger effect = lower value 0.989 | S. cerevisiae deletion strains, locus YLL001W, strain dnm1, stronger effect = lower value 0.992 | S. cerevisiae deletion strains, locus YLL026W, stronger effect = lower value 0.985 | S. cerevisiae deletion strains, locus YLL041C, strain sdh2, stronger effect = lower value 0.967 | S. cerevisiae deletion strains, locus YLR027C, strain aat2, stronger effect = lower value 0.977 | S. cerevisiae deletion strains, locus YLR102C, strain apc9, stronger effect = lower value 1.01 | S. cerevisiae deletion strains, locus YLR113W, strain HOG1, stronger effect = lower value 1.02 | S. cerevisiae deletion strains, locus YLR221C, strain rsa3, stronger effect = lower value 0.98 | S. cerevisiae deletion strains, locus YLR258W, strain gsy2, stronger effect = lower value 0.99 | S. cerevisiae deletion strains, locus YLR262C, strain YPT6 (second series), stronger effect = lower value 1.08 | S. cerevisiae deletion strains, locus YLR342W, strain FKS1, stronger effect = lower value 0.981 | S. cerevisiae deletion strains, locus YLR357W, strain rsc2, stronger effect = lower value 0.963 | S. cerevisiae deletion strains, locus YLR370C, strain arc18, stronger effect = lower value 0.981 | S. cerevisiae deletion strains, locus YLR384C, strain iki3, stronger effect = lower value 0.972 | S. cerevisiae deletion strains, locus YML120C, strain ndi1, stronger effect = lower value 0.973 | S. cerevisiae deletion strains, locus YML124C, strain tub3, stronger effect = lower value 0.954 | S. cerevisiae deletion strains, locus YMR078C, strain ctf18, stronger effect = lower value 1.02 | S. cerevisiae deletion strains, locus YMR125W, strain sto1, stronger effect = lower value 0.897 | S. cerevisiae deletion strains, locus YMR129W, stronger effect = lower value 0.972 | S. cerevisiae deletion strains, locus YMR205C, strain PFK2, stronger effect = lower value 0.93 | S. cerevisiae deletion strains, locus YNL071W, strain lat1, stronger effect = lower value 0.975 | S. cerevisiae deletion strains, locus YNL183C, strain NPR1, stronger effect = lower value 0.976 | S. cerevisiae deletion strains, locus YNL209W, strain ssb2, stronger effect = lower value 0.974 | S. cerevisiae deletion strains, locus YNL248C, strain rpa49, stronger effect = lower value 0.926 | S. cerevisiae deletion strains, locus YNL250W, strain rad50, stronger effect = lower value 1.01 | S. cerevisiae deletion strains, locus YNL271C, strain bni1, stronger effect = lower value 1.01 | S. cerevisiae deletion strains, locus YNL298W, strain CLA4, stronger effect = lower value 1.01 | S. cerevisiae deletion strains, locus YNL322C, strain KRE1 (second series), stronger effect = lower value 0.975 | S. cerevisiae deletion strains, locus YNR049C, strain mso1, stronger effect = lower value 0.99 | S. cerevisiae deletion strains, locus YOL147C, strain pex11, stronger effect = lower value 0.941 | S. cerevisiae deletion strains, locus YOR001W, strain rrp6, stronger effect = lower value 0.893 | S. cerevisiae deletion strains, locus YOR070C, strain gyp1, stronger effect = lower value 0.979 | S. cerevisiae deletion strains, locus YOR080W, strain dia2, stronger effect = lower value 0.988 | S. cerevisiae deletion strains, locus YOR083W, strain WHI5, stronger effect = lower value 0.94 | S. cerevisiae deletion strains, locus YOR144C, strain elg1, stronger effect = lower value 1.02 | S. cerevisiae deletion strains, locus YOR231W, strain MKK1, stronger effect = lower value 1.02 | S. cerevisiae deletion strains, locus YOR265W, strain rbl2, stronger effect = lower value 0.979 | S. cerevisiae deletion strains, locus YOR290C, strain snf2, stronger effect = lower value 0.869 | S. cerevisiae deletion strains, locus YOR316C, strain cot1, stronger effect = lower value 0.97 | S. cerevisiae deletion strains, locus YPL078C, strain atp4, stronger effect = lower value 0.973 | S. cerevisiae deletion strains, locus YPL106C, strain sse1, stronger effect = lower value 0.984 | S. cerevisiae deletion strains, locus YPL240C, strain hsp82, stronger effect = lower value 0.98 | S. cerevisiae deletion strains, locus YPL241C, strain CIN2, stronger effect = lower value 0.93 | S. cerevisiae deletion strains, locus YPL256C, strain CLN2, stronger effect = lower value 1.02 | S. cerevisiae deletion strains, locus YPR119W, strain clb2, stronger effect = lower value 0.935 | S. cerevisiae deletion strains, locus YPR141C, strain kar3, stronger effect = lower value 1.03

Source: PubChem BioAssay AID1159580 (chemical genetic matrix, 2015)
